Screening data (PubChem BioAssay)
RmlCD inh mix: mixture blocks RmlC and RmlD coupled enzyme activity | RmlC/RmlD coupled enzyme inhibition, 384-well mixture HTS | inhibition, % at 5.5 µM | 110,000 compounds, 0.39% hits; in the data active means inhibition above about 30%, passing the limit was not always enough
HIV RNase H inh-1: inhibitors of HIV-1 reverse transcriptase RNase H | RT-RNase H RNA/DNA duplex cleavage, fluorescence | inhibition, % at 10 µM | P04585 | 65,000 compounds, 1.9% hits; in the data active means inhibition above about 50%
HIV RNase H inh-2: confirmation of HIV-1 reverse transcriptase RNase H inhibitors. Recombinant RT RNase H, fluorescent RNA/DNA duplex cleavage. inhibition, % at 10 µM. shares compounds with HIV RNase H inh-1. 1,000 compounds, 39% hits; in the data active means inhibition above about 48%
* hit, by the source's call; ? = inconclusive; · = no result shown. This is one part of a sample in which hits are shown more often than they occur.

SMILES	RmlCD inh mix	HIV RNase H inh-1	HIV RNase H inh-2
COc1ccc2[nH]c3nc(SCC(=O)Nc4ccc5c(c4)OCO5)nnc3c2c1	6	·	·
O=C(CSc1ncnc2c1oc1ccccc12)NCc1ccco1	-4	-8	·
CCOC(=O)CSc1nc2cc(C(=O)NCc3ccco3)ccc2c(=O)n1-c1ccc(F)cc1	6	84*	66*
Cc1cc(C)cc(NC(=S)NCc2cccn2C)c1	11	·	·
Nn1cnn(Cc2ccccc2)c1=S	-4	73*	?
COc1cc(OC)c(C2CC(=O)N3CN(c4ccc(C)cc4)CSC3=C2C#N)cc1OC (stereo unspecified)	·	30	·
CCC(C)NC(=O)C1CCCN(C(=O)Nc2ccc(F)cc2)C1 (stereo unspecified)	8	30	·
COC(=O)c1ccc2c(=O)[nH]c(CN3c4ccccc4CC3C)nc2c1 (stereo unspecified)	-6	63*	61*
Cn1c(NN)nc2sc3c(c2c1=O)CC(C)(C)OC3	7	·	·
Cc1ccccc1OCc1nc(-c2ccc(NC(=O)c3ccc4c(c3)OCO4)cc2)no1	-8	75*	87*
CC(=O)N1CCc2cc(S(=O)(=O)NC(CC(C)C)C(=O)Nc3cc(C(=O)O)ccc3C)ccc21 (stereo unspecified)	·	61*	22
Cc1c(NC(=O)c2ccc3c(c2)OCO3)cccc1-c1nc2ccccc2o1	-2	4	·
COC(C/C=C/[C@H](O)[C@H](C)OCc1ccccc1)OC	1	·	·
O=c1c2[nH]c3ccc(F)cc3c2ncn1CCN1CCOCC1	5	70*	-1
N#Cc1nc(-c2ccc(OCc3ccccc3)cc2)oc1N1CCC(C(N)=O)CC1	·	45	·
CCCc1cc(C(=O)Nc2sc(C)c(C)c2C(=O)OCC)no1	-32	86*	67*
CC(C)CC(C(=O)Nc1ccc2c(c1)OCCO2)N1C(=O)c2ccccc2C1=O (stereo unspecified)	-10	3	·
Cc1c(C)c2cc(Cl)c(O)c(CN3CCCC(C)C3)c2oc1=O (stereo unspecified)	112*	-1	·
CC(C)Cn1c(N)c(C(=O)COC(=O)c2cc(-c3ccccc3)nc3ccccc23)c(=O)n(C)c1=O	-2	·	·
COCCN=C1Sc2nc3ccc(C)cc3cc2CN1Cc1ccco1	9	·	·
Cc1ccccc1-c1nn2c(-c3ccccc3)nnc2s1	-12	-26	·
O=C(Nc1nn[nH]n1)C12CC3CC(CC(C3)C1)C2	-11	·	·
COc1cccc(N=Cc2ccc(O)cc2O)c1	5	53*	·
CCN(CC)C(=O)c1sc2nc(-c3cccs3)cc(-c3ccc(Cl)cc3)c2c1N	13	·	·
CCO[C@H]1OC(C(=O)N2CCN(C)CC2)=C[C@@H](C)[C@@H]1CCCO	-11	·	·
SMILES	RmlCD inh mix	HIV RNase H inh-1	HIV RNase H inh-2
O=C(CCCn1c(=O)[nH]c2ccccc2c1=O)N1CCN(c2ccccn2)CC1	·	-10	·
CC(C)n1c2ccccc2c2nnc(SCC(=O)OCN3C(=O)c4ccccc4C3=O)nc21	117*	7	·
OCc1nc2ccccc2n1CC(O)Cn1ccc2ccccc21 (stereo unspecified)	10	-9	·
CCN(CC)C(=O)CSc1nc2ccc(NC(=O)CSc3nccn3C)cc2s1	4	16	·
O=C(Nc1cc(C(F)(F)F)ccc1-n1cncn1)c1ccc(-c2ccccc2)cc1	-8	·	·
CCC(C(=O)NC1CCCC1)N(C(=O)Cn1nnc(-c2ccc(C)o2)n1)c1cnc2ccccc2c1 (stereo unspecified)	7	66*	47
COc1ccc(-c2csc(NCCc3nc4cc(C(=O)NCCCO)ccc4n3Cc3ccc(C)cc3)n2)cc1	1	·	·
COc1ccc(C(C(=O)NC2CCCCC2)N(CC2CCCO2)C(=O)CNC(=O)c2ccco2)cc1 (stereo unspecified)	-2	8	·
CCCC(=O)NNc1cc(=O)c2c(=O)n(C)c(=O)n(C)c2[nH]1	-1	·	·
CC1CC(C)CN(C(=O)CSc2nnc(-c3ccc(F)cc3)o2)C1 (stereo unspecified)	-7	82*	-5
COc1cc(C2CC(=O)N3CN(c4ccccc4C)CSC3=C2C#N)cc(OC)c1OC (stereo unspecified)	-14	66*	83*
Cc1c(OCC(F)(F)F)ccnc1CS(=O)c1nc2ccccc2[nH]1 (stereo unspecified)	6	74*	33
CC(C)OC(=O)c1nn2c(C(F)(F)F)cc(-c3ccco3)nc2c1Cl	17	·	·
CCN(CCO)c1nc(SC)nc2c1sc1nc(-c3ccco3)c3c(c12)CCC3	6	·	·
CN(C)c1nc(Oc2ccc(N)cc2)nc(N(C)C)n1	-11	-7	·
CCCCNC(=O)CC1Nc2ccccc2NC1=O (stereo unspecified)	-4	0	·
N#Cc1c(N)[nH]c(=S)c(C#N)c1-c1ccccc1	4	82*	-5
Brc1ccccc1-c1nnc2sc(Cc3ccccc3)nn12	-4	-108	·
N#CCCN1CCN(C(=S)c2ccc(-c3ccc(Cl)cc3)o2)CC1	40	56*	13
CN1CSC2=C(C#N)C(c3cccc(OCc4ccccc4)c3)CC(=O)N2C1 (stereo unspecified)	-9	73*	60*
CC1(C)Cc2c(sc3c2C(=O)NC(c2cccnc2)N3)CO1 (stereo unspecified)	10	54*	6
O=C(CN1CCC(NC(=O)Nc2ccccc2-c2ccccc2)CC1)NCc1ccco1	7	38	·
Cc1nn(C(=O)c2ccco2)c(C)c1CN1C(=O)c2ccccc2C1=O	8	-19	·
Cc1cc(C)cc(OCC(=O)Nc2cccc(C(=O)O)c2)c1	-12	·	·
C=CCSc1nc2c(cnn2-c2ccc(C)c(C)c2)c(=O)[nH]1	5	58*	59*
SMILES	RmlCD inh mix	HIV RNase H inh-1	HIV RNase H inh-2
COC(=O)C1(Cc2ccc(O)c(CC3OC3(C)C)c2)OC(=O)C(O)=C1c1ccc(O)cc1 (stereo unspecified)	6	·	·
Cc1ccc(CNC(=O)CSc2c3c(nc4cc(Cl)ccc24)CCCC3)o1	-10	·	·
Cc1ccc(C(=O)Oc2cc(C)n(C)c(=O)c2)cc1	-12	·	·
COc1cccc(-n2nnnc2SCC(=O)NCCc2ccccc2)c1	35	70*	38
O=C(Nc1ccc2nc(-c3ccco3)c(-c3ccco3)nc2c1)N1CCCCCC1	3	97*	53*
CN=C(c1ccco1)n1c(=S)nc(-c2ccco2)n(C)c1=S	8	55*	?
O=C(N/N=C/c1ccc(F)c(F)c1)c1cc2c(s1)-c1ccccc1CC2	-111	·	·
COCCOC(=O)C1=C(C)NC(SCC(=O)NC(C)(C)C)=C(C#N)C1c1ccco1 (stereo unspecified)	-7	3	·
CCn1c(Cc2ccccc2)nnc1SCC(=O)Nc1nc(C)cs1	8	·	·
CCN(CC)CC(=O)NCc1cc(-c2ccc(OC)cc2)no1	25	·	·
C/C=C/C=[N+](\[O-])C(C)/C(=N/O)c1ccc(F)cc1 (stereo unspecified)	9	-3	·
O=C1C2C3C=CC(C3)C2C(=O)N1CNc1ccc(O)cc1 (stereo unspecified)	?	80*	16
Cc1nn(C)c(C)c1CN(C)C(=O)CCCC(=O)O	-16	·	·
CC(=O)/C(CN1CCCCC1)=N\O	1	-10	·
CCn1c(N)c(C(=O)NCC2CCCO2)sc1=S (stereo unspecified)	26	-3	·
CCOC(=O)C1CCCN(c2cc(=O)n(Cc3ccc(F)cc3)c(=O)[nH]2)C1 (stereo unspecified)	-11	-7	·
